Results published in PubChem BioAssay (Tox21).
Records with an inconclusive call do not appear. Entries that show only a call come without a potency. The source made the active and inactive calls. Unless noted, calls follow the shape of the dose curve; as a rule, active = well fitted curve in the direction sought with a large enough effect in the repeat runs; inconclusive = weak or mixed curves; inactive = no such curve, though single readings can be large; an effect the other way counts as inactive or inconclusive.

Assays:
[1] = A CellTox Green Cytotoxicity Assay to monitor cytotoxicity in HepG2 cells - 0 hour (AID 1224882); also: nearly all actives have a fitted effect of over 35% in size
Procedure, shortened: (§1)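 Nonlytic assay: viable cells exclude the dye, so fluorescence scales with cell death. HepG2 at 600 cells/well, compounds added after 5 h, signal read across 40 h.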

[2] = A CellTox Green Cytotoxicity Assay to monitor cytotoxicity in HepG2 cells - 32 hour (AID 1224883); also: nearly all actives have a fitted effect of over 50% in size; also: potency is read from the fitted curve at half-maximal effect
Procedure, shortened: as §1

[3] = A CellTox Green Cytotoxicity Assay to monitor cytotoxicity in HEK293 cells - 8 hour (AID 1224884); also: nearly all actives have a fitted effect of over 35% in size; also: potency is read from the fitted curve at half-maximal effect
Procedure, shortened: (§2)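 Seeding of HEK293 cells together with cytotoxicity dye preceded a 5 h incubation at 37 C/5% CO2. Test compounds in DMSO were then added and fluorescence monitored across 40 h.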

[4] = qHTS RealTime-Glo MT Cell Viability Assay in HEK293 cells - 24 hour (AID 1224886); also: nearly all actives have a fitted effect of over 50% in size; also: potency is read from the fitted curve at half-maximal effect
Procedure, shortened: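 Assay medium contained NanoLuc luciferase plus cell-permeant prosubstrate, added with HEK293 cells at 600 cells/well. After 5 h at 37 C/5% CO2 compounds were added; plates stayed at 37 C for 40 h with serial luminescence reads.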

[5] = qHTS RealTime-Glo MT Cell Viability Assay in HEK293 cells - 8 hour (AID 1224887); also: top concentration of the series differs between compounds; nearly all actives have a fitted effect of over 50% in size
Procedure, shortened: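 Tox21 screen in HEK293 using RealTime-Glo MT chemistry, with cells and reagent co-dispensed. Luminescence proportional to viable cell number was captured at intervals during 40 h compound exposure at 37 C.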

[6] = A CellTox Green Cytotoxicity Assay to monitor cytotoxicity in HEK293 cells - 16 hour (AID 1224888); also: nearly all actives have a fitted effect of over 35% in size; also: potency is read from the fitted curve at half-maximal effect
Procedure, shortened: as §2

[7] = qHTS RealTime-Glo MT Cell Viability Assay in HepG2 cells - 0 hour (AID 1224889); also: nearly all actives have a fitted effect of over 50% in size
Procedure, shortened: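 qHTS, HepG2, 600 cells/well, RealTime-Glo (NanoLuc + prosubstrate) added with cells; 5 h preincubation; DMSO compound addition; 37 C; luminescence at 0/8/16/24/32/40 h.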

[8] = qHTS assay to identify small molecule antagonists of the estrogen receptor alpha (ER-alpha) signaling pathway using the BG1 cell line in the presence of 0.1 nM 17-beta-estradiol - cell viability counter screen (AID 1259241); also: nearly all actives have a fitted effect of over 40% in size
Procedure, shortened: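 VM7Luc4E2 cells (endogenous ER-alpha, 4×ERE-luciferase), hormone-starved 5 days in charcoal-stripped FBS, were treated with compounds plus 0.1 nM 17beta-estradiol for 22 hr at 37C; viability read in same wells as CellTiter-Fluor live-cell protease fluorescence.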

[9] = qHTS assay to identify small molecule antagonists of the androgen receptor (AR) signaling pathway using the MDA cell line in the presence of 0.5 nM R1881 - cell viability counter screen (AID 1259242); also: nearly all actives have a fitted effect of over 45% in size
Procedure, shortened: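 R1881 at 0.5 nM final stimulated MDA-kb2 cells during 16 hr compound treatment at 37C. Cytotoxicity read: CellTiter-Fluor fluorescence after 30 min.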

[10] = qHTS assay to identify small molecule HDAC inhibitors (AID 1259364);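 also: wild-type HCT-116 cells with endogenous class I/II HDAC activity; top concentration of the series differs between compounds; nearly all actives have a fitted effect of over 45% in size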
Procedure, shortened: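 Relative class I and II HDAC activity is taken from the luminogenic signal in HCT-116 cells, with compound exposure 2 hr and reagent development 30 min at room temperature.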

[11] = qHTS assay to identify small molecule HDAC inhibitors - cell viability counter screen (AID 1259365)
Procedure, shortened: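 Wild-type HCT-116 cells were seeded at 1,500 per well, incubated overnight at 37 C, then exposed to compounds in DMSO for 2hr. Viability was read by CellTiter-Glo luminescence after 30min at room temperature.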

[12] = qHTS assay to identify small molecule agonists of the sonic hedgehog signaling (Shh) pathway - cell viability counter screen (AID 1259366); also: nearly all actives have a fitted effect of over 50% in size
Procedure, shortened: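 NIH/3T3-derived 3T3 Gli1-Luc cells (stable Gli1-responsive firefly luciferase reporter) were seeded, rested 4 hr at 37 C/5% CO2, then exposed to compounds in DMSO for 24 hr; viability was read by CellTiter-Fluor fluorescence in the same wells.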

[13] = qHTS assay to identify small molecule antagonists of the sonic hedgehog signaling (Shh) pathway - cell viability counter screen (AID 1259367); also: nearly all actives have a fitted effect of over 55% in size
Procedure, shortened: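 NIH/3T3-derived Gli1-Luc reporter cells (2,000 per well) rested 4 hr at 37 C, then received DMSO compounds plus conditioned medium. After 23 hr of treatment, CellTiter-Fluor was added for 1 hr at 37C and fluorescence read.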

[14] = qHTS assay to identify small molecule agonists of the sonic hedgehog signaling (Shh) pathway (AID 1259368; calls by dose curve; also: series mostly up to about 92 µM; nearly all actives have a fitted effect of over 15% in size)
Procedure, shortened: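 Mouse fibroblast (NIH/3T3) reporter cells with stably integrated Gli1-Luc were treated 24 hr with compound; firefly luciferase luminescence served as the read-out.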

[15] = qHTS assay to identify small molecule antagonists of the sonic hedgehog signaling (Shh) pathway (AID 1259369; calls by dose curve; also: nearly all actives have a fitted effect of over 45% in size; also: potency is read from the fitted curve at half-maximal effect)
Procedure, shortened: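 Conditioned medium drives Shh signalling in 3T3Gli1-Luc cells; compounds in DMSO co-applied, 24hr at 37 C, then luciferase luminescence.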

[16] = target: Estrogen receptor (Homo sapiens) (UniProt P03372); test: qHTS assay to identify small molecule antagonists of the estrogen receptor alpha (ER-alpha) signaling pathway using the BG1 cell line in the presence of 0.1 nM 17-beta-estradiol (AID 1259244); also: nearly all actives have a fitted effect of over 50% in size; also: potency is read from the fitted curve at half-maximal effect
Procedure, shortened: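 VM7Luc4E2; 4xERE-luciferase; 0.1 nM E2 final; 22 h co-incubation, 37C; ONE-Glo luminescence after 30 min at room temperature.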

[17] = A CellTox Green Cytotoxicity Assay to monitor cytotoxicity in HepG2 cells - 8 hour (AID 1224890); also: nearly all actives have a fitted effect of over 45% in size
Procedure, shortened: as §1

[18] = qHTS assay to identify small molecule phospholipidosis (PLD) inducers (AID 1259344; active = well fitted curve in the direction sought with a large enough effect; an effect the other way counts as inactive or inconclusive; also: potency is read from the fitted curve at half-maximal effect)
Procedure, shortened: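 HepG2 cells on collagen I, attached 4 h at 37 C, were co-treated with compound and LipidTOX Red dye for 24 h at 37 C, then fixed with paraformaldehyde plus Hoechst 33342 and imaged by high-content microscopy for phospholipid accumulation.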

[19] = target: Androgen receptor (Homo sapiens) (UniProt P10275); test: qHTS assay to identify small molecule antagonists of the androgen receptor (AR) signaling pathway using the MDA cell line in the presence of 0.5 nM R1881 (AID 1259243); also: nearly all actives have a fitted effect of over 50% in size
Procedure, shortened: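 We exposed MDA-kb2 cells to compounds under 0.5 nM R1881 stimulation for 16 hr at 37C and quantified MMTV-driven luciferase by luminescence.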

Estrogen receptor (Homo sapiens), sequence (P03372 whole entry, looked up): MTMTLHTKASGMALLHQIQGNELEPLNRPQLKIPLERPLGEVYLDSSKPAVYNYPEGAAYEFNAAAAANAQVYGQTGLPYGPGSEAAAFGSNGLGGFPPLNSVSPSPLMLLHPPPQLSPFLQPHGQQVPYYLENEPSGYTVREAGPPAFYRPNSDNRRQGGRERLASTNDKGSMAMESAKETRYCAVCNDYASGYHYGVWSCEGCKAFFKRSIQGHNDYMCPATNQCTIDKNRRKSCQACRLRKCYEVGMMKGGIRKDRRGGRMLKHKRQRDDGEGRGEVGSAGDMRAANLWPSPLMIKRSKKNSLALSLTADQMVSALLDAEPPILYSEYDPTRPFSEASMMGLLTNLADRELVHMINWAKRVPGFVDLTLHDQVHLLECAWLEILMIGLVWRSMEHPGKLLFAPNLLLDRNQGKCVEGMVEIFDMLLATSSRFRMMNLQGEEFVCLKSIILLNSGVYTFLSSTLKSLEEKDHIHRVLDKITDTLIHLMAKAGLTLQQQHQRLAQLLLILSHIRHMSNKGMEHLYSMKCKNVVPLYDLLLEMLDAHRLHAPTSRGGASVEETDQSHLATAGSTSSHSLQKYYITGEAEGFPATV
Androgen receptor (Homo sapiens), sequence (P10275 whole entry, looked up): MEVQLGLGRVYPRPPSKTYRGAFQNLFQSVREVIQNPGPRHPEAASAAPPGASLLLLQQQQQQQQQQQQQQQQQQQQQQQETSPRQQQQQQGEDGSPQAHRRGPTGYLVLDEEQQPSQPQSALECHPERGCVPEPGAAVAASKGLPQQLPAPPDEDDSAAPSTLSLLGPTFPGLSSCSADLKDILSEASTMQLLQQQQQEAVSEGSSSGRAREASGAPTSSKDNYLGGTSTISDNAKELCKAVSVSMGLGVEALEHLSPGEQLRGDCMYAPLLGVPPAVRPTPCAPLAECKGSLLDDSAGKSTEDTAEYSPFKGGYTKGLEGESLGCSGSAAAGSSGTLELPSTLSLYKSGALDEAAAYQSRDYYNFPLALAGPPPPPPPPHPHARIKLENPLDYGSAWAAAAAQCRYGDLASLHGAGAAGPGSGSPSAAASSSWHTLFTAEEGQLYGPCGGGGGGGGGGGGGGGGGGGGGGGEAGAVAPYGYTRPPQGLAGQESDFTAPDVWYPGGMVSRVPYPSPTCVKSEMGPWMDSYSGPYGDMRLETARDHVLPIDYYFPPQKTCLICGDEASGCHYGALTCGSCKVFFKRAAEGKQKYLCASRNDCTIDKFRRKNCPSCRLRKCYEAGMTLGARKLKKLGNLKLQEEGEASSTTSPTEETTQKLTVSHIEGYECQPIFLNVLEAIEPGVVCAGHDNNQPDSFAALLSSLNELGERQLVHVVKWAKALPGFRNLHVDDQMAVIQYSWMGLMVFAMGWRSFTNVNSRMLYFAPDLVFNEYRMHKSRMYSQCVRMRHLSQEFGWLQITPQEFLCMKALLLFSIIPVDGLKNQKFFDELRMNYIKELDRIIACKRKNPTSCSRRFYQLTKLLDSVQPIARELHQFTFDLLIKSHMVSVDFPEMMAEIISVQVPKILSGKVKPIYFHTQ

Row | Structure (SMILES) | Potency [1] | Potency [2] | Potency [3] | Potency [4] | Potency [5] | Potency [6] | Potency [7] | Potency [8] | Potency [9] | Potency [10] | Potency [11] | Potency [12] | Potency [13] | outcome [14] | Potency [15] | Potency [16] | Potency [17] | Potency [18] | Potency [19]
1 | O=C(O)c1ccccc1Cl | inactive | inactive | inactive | inactive | inactive | inactive | inactive | inactive | inactive | inactive | inactive | inactive | inactive | inactive | inactive | – | – | – | –
2 | CN1Cc2cc(C(=O)N3CCC(C4CCNCC4)CC3)ccc2NC(CC(=O)O)C1=O (stereo not drawn) | inactive | inactive | inactive | – | – | inactive | inactive | inactive | inactive | inactive | inactive | inactive | inactive | inactive | inactive | inactive | – | – | –
3 | O=[N+]([O-])c1cccc(S(=O)(=O)O)c1 | inactive | inactive | inactive | 22.2 µM (active) | – | inactive | inactive | inactive | – | inactive | inactive | inactive | inactive | inactive | inactive | – | inactive | – | –
4 | Nc1ccc(S(=O)(=O)Nc2ccccc2)cc1 | inactive | inactive | inactive | inactive | inactive | inactive | inactive | inactive | inactive | inactive | inactive | inactive | – | inactive | – | – | inactive | inactive | –
5 | CCCCCCCC#N | inactive | inactive | inactive | inactive | inactive | – | inactive | inactive | inactive | inactive | inactive | inactive | – | inactive | 30.6 µM (active) | – | inactive | – | –
6 | CC(=O)OC[C@H]1O[C@@H](n2ncc(=O)[nH]c2=O)[C@H](OC(C)=O)[C@@H]1OC(C)=O | inactive | inactive | inactive | inactive | inactive | inactive | inactive | inactive | inactive | inactive | – | inactive | inactive | inactive | inactive | inactive | inactive | inactive | inactive
7 | NCCCN1CCOCC1 | inactive | inactive | inactive | – | inactive | inactive | inactive | inactive | inactive | inactive | inactive | inactive | inactive | inactive | inactive | inactive | inactive | – | inactive
8 | Cc1ncc(CO)c(C=O)c1O | inactive | inactive | inactive | inactive | inactive | inactive | inactive | – | inactive | inactive | – | inactive | inactive | inactive | inactive | inactive | inactive | inactive | –
9 | COc1ccc(C(=O)Nc2nc3ccccc3c(NCc3ccccc3)c2C#N)cc1 | inactive | inactive | inactive | – | inactive | inactive | inactive | inactive | inactive | inactive | inactive | – | – | inactive | – | 10.9 µM (active) | inactive | – | –
10 | CCCCCCCCO[C@@H]1O[C@H](CO)[C@@H](O)[C@H](O)[C@H]1O | inactive | inactive | inactive | inactive | inactive | inactive | inactive | inactive | inactive | inactive | – | inactive | – | inactive | inactive | inactive | inactive | – | –
11 | C=C1[C@H]2CC[C@@H]3[C@H]2C(C)(C)CCC[C@]13C | inactive | inactive | inactive | – | – | inactive | inactive | inactive | inactive | inactive | inactive | inactive | inactive | inactive | inactive | inactive | – | – | –
12 | CCCCCCCCCCCCCCOS(=O)(=O)O | inactive | 38.9 µM (active) | 21.9 µM (active) | – | inactive | 43.6 µM (active) | inactive | – | inactive | inactive | inactive | inactive | inactive | inactive | inactive | inactive | – | – | –
13 | CNC(=O)CN(CCN(CCN(CC(=O)[O-])CC(=O)NC)CC(=O)[O-])CC(=O)[O-].O.[Gd+3] | inactive | inactive | inactive | inactive | inactive | inactive | inactive | inactive | inactive | inactive | inactive | inactive | inactive | inactive | inactive | inactive | inactive | inactive | –
14 | COCC(C)OC(C)=O (stereo not drawn) | inactive | inactive | inactive | – | inactive | inactive | inactive | inactive | inactive | inactive | inactive | inactive | inactive | inactive | inactive | inactive | inactive | – | –
15 | C#Cc1cccc(Nc2ncnc3cc(OCCOC)c(OCCOC)cc23)c1 | inactive | inactive | inactive | inactive | inactive | inactive | inactive | inactive | inactive | inactive | inactive | – | – | inactive | – | inactive | inactive | 10 µM (active) | –
